TSHR antagonist: blocks TSH signaling through the human TSH receptor. P16473. TSHR-expressing cells, TSH-stimulated cAMP HTRF, 2 h; active compounds read low. activity change, negative = inhibition, % at 11.5 µM. 330,000 tested, 0.2% active;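 active means activity change below a set negative limit, meaning inhibition stronger than a set level, cut at about -70% in these data; inconclusive means activity change between two set negative limits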; further: on the % scale 0 is the no-effect control and ±100 the full control effect
Target sequence (P16473 whole entry, looked up): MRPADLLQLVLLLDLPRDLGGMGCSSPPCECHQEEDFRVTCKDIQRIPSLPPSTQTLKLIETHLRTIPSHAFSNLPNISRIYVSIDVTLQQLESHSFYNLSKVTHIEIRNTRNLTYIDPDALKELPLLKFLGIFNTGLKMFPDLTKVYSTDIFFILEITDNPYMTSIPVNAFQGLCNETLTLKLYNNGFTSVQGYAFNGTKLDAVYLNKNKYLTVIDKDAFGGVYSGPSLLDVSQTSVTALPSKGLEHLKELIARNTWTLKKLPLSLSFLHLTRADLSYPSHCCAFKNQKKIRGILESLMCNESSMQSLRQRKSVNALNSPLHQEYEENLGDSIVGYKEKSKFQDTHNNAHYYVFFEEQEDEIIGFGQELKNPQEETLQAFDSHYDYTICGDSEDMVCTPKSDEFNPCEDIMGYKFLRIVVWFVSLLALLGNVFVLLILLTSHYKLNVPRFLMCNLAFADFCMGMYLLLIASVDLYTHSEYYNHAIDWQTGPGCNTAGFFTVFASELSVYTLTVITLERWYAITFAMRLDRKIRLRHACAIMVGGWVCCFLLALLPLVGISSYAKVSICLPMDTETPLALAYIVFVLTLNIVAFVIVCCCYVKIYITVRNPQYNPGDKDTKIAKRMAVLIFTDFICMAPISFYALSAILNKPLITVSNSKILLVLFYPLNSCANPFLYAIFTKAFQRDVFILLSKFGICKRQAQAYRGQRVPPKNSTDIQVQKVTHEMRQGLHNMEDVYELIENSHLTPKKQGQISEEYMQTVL
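Inhibition of cAMP made by TSHR-expressing cells under TSH stimulation (4nM final, EC80; 2 h, 37 deg C) is quantified with a one-step lysis HTRF kit, anti-cAMP cryptate versus cAMP-d2.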
gsp agonist: gsp mutant agonism. gsp mutant cells, cAMP HTRF, 30 min. Potency, µM (highest dose often 76.9 µM), inactives show top-dose activation (cAMP increase), usual class: activators. 340,000 tested, 0.13% active. AID 624287; active means well fitted activation curve with a large enough effect; inconclusive means small, poorly fitted or top-dose-only effect, or another doubt; inactive means no such curve, though single readings can be large or run the other way; cell line not stated here;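 further: phosphodiesterase inhibitor Ro 20-1724 added with compounds to block cAMP breakdown; potency means the concentration at half of the fitted maximal effect; nearly all actives have a fitted effect of over 60% in size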
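Cells in DMEM/10% FBS with G418 were pretreated with compounds in DMSO plus […] (300 uM stock) for 30 min at 37C. cAMP was measured by HTRF (cAMP-d2 plus anti-cAMP antibody-K) after 30 min at room temperature.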
ASM inhibitor: blocks human secretory acid sphingomyelinase | P17405 | placental ASM, HMU-PC fluorogenic substrate, 60 min | Potency, µM (titrated, usually from 57.5 µM), for inactives: at the highest dose activity change, negative = inhibition, most hits filed as inhibitors | 340,000 tested, 0.006% active; active means well fitted inhibition curve with a large enough effect; inconclusive means small, poorly fitted or top-dose-only effect; inactive means no such curve, though single readings can be large or run the other way; further: potency means the concentration at half of the fitted maximal effect
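Steps: dispense placental human ASM, pin compound, wait 10 min at room temperature, add HMU-PC0 substrate at 9 uM final, incubate 60 min at 37 °C, add stop solution raising pH to 10, read fluorescence.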
gsp antagonist: antagonizes gsp, the McCune-Albright syndrome mutation. gsp-mutant cells, cAMP HTRF, 30 min. Potency, µM (titrated, usually from 76.9 µM), inactives show top-dose activity change, negative = inhibition, most hits filed as inhibitors. 340,000 tested, 0.4% active. AID 624288; calls by dose curve; cell line not stated here;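 further: intracellular cAMP measured with PDE inhibitor Ro 20-1724 present during compound exposure; potency means the concentration at half of the fitted maximal effect; on the % scale 0 is the no-effect control and ±100 the full control effect; nearly all actives have a fitted effect of over 65% in size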
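HTRF cAMP measurement after 30 min RT detection following 30 min, 37C compound treatment alongside […] (added as 300 uM solution) in G418-selected cells seeded at 2000/well and grown 16–24 h.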
Starred values were filed as active, the others as inactive; [ ] = another dose, or the depositor's remark. In the library only some 0.63% were active in any assay of this set; here they are far more common.

Screening Cc1cc(C)cc(NC(=O)c2ccc(N3C(=O)C4CCCCC4C3=O)cc2)c1 (stereo unspecified) returned TSHR antagonist 0.8, gsp agonist -33.3%, ASM inhibitor -3.4% and gsp antagonist -15.8%.
`COc1ccc(N2C(=O)C3CCCN3C2c2ccc(C)o2)cc1` (stereo unspecified) gave TSHR antagonist 2.2, gsp agonist -5.8%, ASM inhibitor 2.8% and gsp antagonist 50.1µM*.
O=C(N=C1SC2CS(=O)(=O)CC2N1c1ccc(F)cc1)C1CCCCC1 (stereo unspecified) was read as TSHR antagonist 5.1, gsp agonist 21.3%, ASM inhibitor -0.2% and gsp antagonist -5.9%.
Screening CSc1ccc(C(=O)N2CCc3ccc(NC(=O)c4ccccn4)cc3C2)cc1 returned TSHR antagonist 2.4, gsp agonist -64.2%, ASM inhibitor -4.7% and gsp antagonist 31.6µM*.
Cc1cc(C)nc(N/N=C/C2=C(N3CCOCC3)C(=C/c3ccccc3)/CC2)n1 was read as TSHR antagonist 47.5, gsp agonist 7.3%, ASM inhibitor -21.5% and gsp antagonist 28.2µM*.
Screening CCOC(=O)C1CCN(S(=O)(=O)c2ccc(CN3C(=O)c4cccnc4C3=O)cc2)CC1 returned TSHR antagonist 34.1, gsp agonist -4.8%, ASM inhibitor 2.1% and gsp antagonist -3.5%.
For CCN(CC)c1ccc(NC2=C(Cl)C(=O)c3ccccc3C2=O)cc1 the results were TSHR antagonist -92.8*, gsp agonist -11.2%, ASM inhibitor -13.3% and gsp antagonist -5.2%.
O=C(Nc1cccc(/C=C/c2ccccn2)c1)c1ccc(-n2cncn2)c([N+](=O)[O-])c1 was read as TSHR antagonist -20.7, gsp agonist -2.0%[15.4 µM], ASM inhibitor -7.3% and gsp antagonist 39.8µM*.
`Cc1cccc(C(=O)NNC(=O)CN2C(=O)c3ccccc3C2=O)c1` gave TSHR antagonist -11.1, gsp agonist 28.5%[15.4 µM], ASM inhibitor 0.1% and gsp antagonist 6.3%.
`Cc1ccc(SCC(=O)NCc2ccccc2C)cc1` gave TSHR antagonist -122.1*, gsp agonist -22.8%, ASM inhibitor 3.4% and gsp antagonist 1.4%.
O=C(CC(=O)c1ccccc1O)c1ccc(F)cc1 was read as TSHR antagonist -8.7, gsp agonist inconclusive, ASM inhibitor -1.2% and gsp antagonist 39.8µM*.
Screening O=C(Oc1ccc(N2C(=O)CCC2=O)cc1)c1ccccc1Cl returned TSHR antagonist 5.7, gsp agonist 15.6%, ASM inhibitor -1.9% and gsp antagonist 1.3%.
COC(=O)c1ccc(NC(=O)c2nc(S(=O)(=O)Cc3cccc(C)c3)ncc2Cl)cc1 was read as TSHR antagonist inconclusive, gsp agonist 9.4%[15.4 µM], ASM inhibitor -4.4% and gsp antagonist -14.4%.
For CC(=O)Nc1ccc(NC(=O)c2nc(S(=O)(=O)Cc3cccc(C)c3)ncc2Cl)cc1 the results were TSHR antagonist -33.8, gsp agonist -14.9%[15.4 µM], ASM inhibitor -5.7% and gsp antagonist -24.8%.
Screening CC(C)(C)C(=O)OCCNc1nc(-c2ccccc2)nc2ccccc12 returned TSHR antagonist -33.9, gsp agonist inconclusive, ASM inhibitor 3.5% and gsp antagonist 50.1µM*.
CC(C)CCn1c(=O)c2sccc2n2c(CCCC(=O)N3CCN(c4ccccn4)CC3)nnc12 was read as TSHR antagonist 5.1, gsp agonist inconclusive, ASM inhibitor -0.9% and gsp antagonist -15.7%.
For CSc1ccccc1C(=O)N1CCc2ccc(NC(=O)c3ccccn3)cc2C1 the results were gsp agonist -11.1%.
`COc1ccc(N2CCN(C(=O)c3ccc(C)c(NC(=O)C4=C(C)OCCS4)c3)CC2)cc1` gave TSHR antagonist 5.5, gsp agonist -5.0%, ASM inhibitor -0.5% and gsp antagonist -2.5%.
For COc1ccc(CN2C(=O)c3cccnc3C2=O)cc1S(=O)(=O)N1CCCCC1 the results were TSHR antagonist 102.6, gsp agonist 12.6µM*, ASM inhibitor 8.0% and gsp antagonist 33.9%.
Screening COc1ccc(S(=O)(=O)Nc2cccc(S(=O)(=O)N3CCCCC3)c2)cc1 returned TSHR antagonist -5.3, gsp agonist inconclusive, ASM inhibitor -3.2% and gsp antagonist -6.1%.
Screening CCOc1cccc2cc(-c3nc4ccc(C(=O)O)cc4[nH]3)c(=O)oc12 returned TSHR antagonist -0.4.
CCCC(=NC(C)CC)C1=C(O)CC(c2ccccc2)CC1=O (stereo unspecified) was read as TSHR antagonist -88.4*, gsp agonist 4.3%[15.4 µM], ASM inhibitor -4.8% and gsp antagonist -7.0%.
Screening CN1C(=O)S/C(=C/c2ccccc2OCc2ccc(C(=O)O)cc2)C1=O returned TSHR antagonist -30.4, gsp agonist -1.6%[15.4 µM], ASM inhibitor 6.7% and gsp antagonist 31.6µM*.
`O=C1c2cccnc2C(=O)N1Cc1ccc(S(=O)(=O)N2CCN(c3ccc(Cl)cc3)CC2)cc1` gave TSHR antagonist -134.8*, gsp agonist 27.4%, ASM inhibitor -6.8% and gsp antagonist 13.7%.
Screening O=C(CCS(=O)(=O)c1ccc(Cl)cc1)NCCN1C(=O)S/C(=C\c2ccccc2F)C1=O returned TSHR antagonist 22.1, gsp agonist -2.2%, ASM inhibitor -7.8% and gsp antagonist 50.1µM*.
For Cc1ccccc1-c1nnn(Cc2cccc(S(=O)(=O)N3CCOCC3)c2)n1 the results were TSHR antagonist 6.0, gsp agonist 2.9%, ASM inhibitor -0.1% and gsp antagonist 35.5µM*.
`CC(=O)/C(N=Nc1c(C)n(C)n(-c2ccccc2)c1=O)=C(\C)O` gave TSHR antagonist -3.3, gsp agonist 11.2µM*, ASM inhibitor -3.0% and gsp antagonist 2.1%.
`Cc1ccc(NC(=O)CN(C)C(=O)Cc2ccc(Cl)cc2Cl)cc1` gave TSHR antagonist 14.0, gsp agonist inconclusive, ASM inhibitor -1.6% and gsp antagonist -3.2%.
Screening Cc1ccc2cc(CCNC(=O)c3cc4ccccc4o3)c(=O)[nH]c2c1C returned TSHR antagonist -2.8, gsp agonist 5.7%, ASM inhibitor -19.8% and gsp antagonist 35.5µM*.
For O=C(COc1ccc2ccccc2c1Br)Nc1cccnc1 the results were TSHR antagonist -47.0, gsp agonist 6.31µM*, ASM inhibitor -0.9% and gsp antagonist 16.9%.
For O=S(=O)(c1ccc(C(F)(F)F)cc1)N1CCN(CCc2ccccc2)CC1 the results were TSHR antagonist -2.0, gsp agonist 19.2%, ASM inhibitor -0.6% and gsp antagonist 6.8%.
`COc1ccccc1NC(=S)NC1CCCCC1` gave TSHR antagonist 39.3, gsp agonist 20µM*, ASM inhibitor 5.3% and gsp antagonist 0.5%.
`Cc1cc(C(=O)N2CCCC(N3CCN(c4cccc(C(F)(F)F)c4)CC3)C2)n[nH]1` (stereo unspecified) gave TSHR antagonist 2.4, gsp agonist -0.7%, ASM inhibitor 2.1% and gsp antagonist -1.6%.

Bioassay records from PubChem BioAssay.
